According to the supplement of paper PMC10849652:
Of roughly 7,900 targets only a part is listed; those with a hit were picked by preference. About 0.6% of all pairs of compound and target were hits.

How the values were obtained:
Assay in all cases: log2 fold change, soluble protein after heating vs DMSO (PISA); higher = thermal stabilisation; K562 cells, 10 uM, 30 min; active = over 0.2 and 3.5 SD of the protein, either way, in both replicates (recomputed)
filanesib = compound: CON(C)C(=O)N1N=C(c2cc(F)ccc2F)S[C@@]1(CCCN)c1ccccc1 [filanesib]
Procedure, shortened: (§1)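 Values are thermal stability changes relative to control samples and are taken from duplicates. They are stated as log2 fold changes. Before quantification by TMTpro 16plex LC-MS/MS with equalised channel sums, K562 cells at 2×10^6 cells/mL were treated with 10 μM compound for 30 min, heated in aliquots for 3 min across 48°C-58°C, pooled, extracted in PBS with 0.5% NP-40 at 4°C, and centrifuged at 21,000xg for 90 min to give the soluble supernatant.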

idasanutlin = compound: COc1cc(C(=O)O)ccc1NC(=O)[C@@H]1N[C@@H](CC(C)(C)C)[C@](C#N)(c2ccc(Cl)cc2F)[C@H]1c1cccc(Cl)c1F [idasanutlin]
Procedure, shortened: as §1

alisertib = compound: COc1cc(Nc2ncc3c(n2)-c2ccc(Cl)cc2C(c2c(F)cccc2OC)=NC3)ccc1C(=O)O [alisertib]
Procedure, shortened: as §1

[1] = compound: COc1cccc2cc(-c3nc([C@H]4CC[C@H](C(=O)O)CC4)n4ncnc(N)c34)[nH]c12
Procedure, shortened: as §1

[2] = compound: COC1=CC=C(C=C1)CN2C=CC3=C2C=C(C=C3)C(=O)NO
Procedure, shortened: as §1

zotarolimus = compound: CO[C@H]1C[C@@H]2CC[C@@H](C)[C@@](O)(O2)C(=O)C(=O)N2CCCC[C@H]2C(=O)O[C@H]([C@H](C)C[C@@H]2CC[C@H](n3cnnn3)[C@H](OC)C2)CC(=O)[C@H](C)/C=C(\C)[C@@H](O)[C@@H](OC)C(=O)[C@H](C)C[C@H](C)/C=C/C=C/C=C/1C [zotarolimus]
Procedure, shortened: as §1

[3] = compound: COc1cc2nc(-c3cc(F)ccc3O)nc(N[C@@H]3CNC[C@H]3C(C)(C)O)c2cc1OC
Procedure, shortened: as §1

gefitinib = compound: COc1cc2ncnc(Nc3ccc(F)c(Cl)c3)c2cc1OCCCN1CCOCC1 [gefitinib]
Procedure, shortened: as §1

lapatinib = compound: CS(=O)(=O)CCNCc1ccc(-c2ccc3ncnc(Nc4ccc(OCc5cccc(F)c5)c(Cl)c4)c3c2)o1 [lapatinib]
Procedure, shortened: as §1

pictilisib = compound: CS(=O)(=O)N1CCN(Cc2cc3nc(-c4cccc5[nH]ncc45)nc(N4CCOCC4)c3s2)CC1 [pictilisib]
Procedure, shortened: as §1

Measured: log2 fold change

NIPSNAP2 (UniProt C9J7B1)
inactive: filanesib 0.05 | idasanutlin -0.38 | alisertib -0.041 | [1] -0.047

MOB3B (UniProt Q86TA1)
inactive: [2] 0.355 | zotarolimus -0.087 | idasanutlin -0.24 | alisertib -0.001 | [3] 0.04 | gefitinib 0.384 | [1] -0.011 | lapatinib -0.033 | pictilisib 0.067

NUDT6 (UniProt P53370)
inactive: [2] 0.017 | zotarolimus -0.173 | alisertib 0.012 | [3] 0.175 | gefitinib -0.025 | [1] -0.084 | lapatinib -0.017

OXR1 isoform 2 (UniProt Q8N573)
inactive: [2] -0.175 | zotarolimus -0.014 | idasanutlin -0.009 | [3] 0.018 | gefitinib 0.014 | lapatinib -0.061 | pictilisib -0.073

NRGN (UniProt Q92686)
Chain of UniProt Q92686 (Q92686 whole entry, looked up): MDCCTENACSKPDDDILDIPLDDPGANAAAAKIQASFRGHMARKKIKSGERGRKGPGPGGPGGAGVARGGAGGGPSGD
inactive: [2] -0.831 | idasanutlin 0.023 | [3] -0.108 | gefitinib -0.012 | lapatinib 0.107 | pictilisib 0.404

NCOA5 (UniProt Q9HCD5)
Chain of UniProt Q9HCD5 (Q9HCD5 whole entry, looked up): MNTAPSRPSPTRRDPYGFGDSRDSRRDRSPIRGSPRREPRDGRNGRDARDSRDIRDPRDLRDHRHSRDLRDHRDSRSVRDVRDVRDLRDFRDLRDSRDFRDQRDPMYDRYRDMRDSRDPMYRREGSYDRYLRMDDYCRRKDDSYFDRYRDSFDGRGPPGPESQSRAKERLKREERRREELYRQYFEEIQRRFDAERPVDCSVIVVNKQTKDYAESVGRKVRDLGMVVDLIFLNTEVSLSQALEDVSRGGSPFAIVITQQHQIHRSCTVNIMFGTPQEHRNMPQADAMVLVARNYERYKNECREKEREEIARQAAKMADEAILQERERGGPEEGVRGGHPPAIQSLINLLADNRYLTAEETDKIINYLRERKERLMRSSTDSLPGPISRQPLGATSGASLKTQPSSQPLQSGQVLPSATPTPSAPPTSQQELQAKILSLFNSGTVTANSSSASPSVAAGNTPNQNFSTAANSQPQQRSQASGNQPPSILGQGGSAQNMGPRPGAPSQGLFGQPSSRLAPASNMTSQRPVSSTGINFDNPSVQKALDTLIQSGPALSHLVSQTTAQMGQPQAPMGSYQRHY
inactive: [2] 0.046 | filanesib 0.209 | [3] 0.04 | gefitinib 0.145 | lapatinib 0.047 | pictilisib -0.043

MYO19 (UniProt Q96H55)
active: pictilisib 0.567
inactive: [2] -0.083 | zotarolimus 0.071 | idasanutlin -0.116 | [3] 0.081 | gefitinib 0.024 | lapatinib 0.276

MXRA7 isoform 3 (UniProt P84157)
inactive: [3] 0.077 | lapatinib -0.27

MTHFD1, A0A384N5Y3
inactive: filanesib -0.025 | zotarolimus -0.032 | idasanutlin 0.024 | alisertib -0.011 | [3] 0.055 | gefitinib 0.075 | [1] 0.001 | lapatinib -0.016 | pictilisib 0.107

NMU (UniProt P48645)
inactive: [2] 0.259 | zotarolimus -0.018 | idasanutlin 0.057 | [3] -0.156 | gefitinib 0.162 | lapatinib -0.047 | pictilisib -0.3

MON1A (UniProt Q86VX9)
inactive: [2] -0.118 | filanesib -0.023 | alisertib 0.291 | [3] -0.042 | gefitinib 0.427 | [1] 0.049 | lapatinib -0.003 | pictilisib -0.011

MT-ND2 (UniProt P03891)
Chain of UniProt P03891 (P03891 whole entry, looked up): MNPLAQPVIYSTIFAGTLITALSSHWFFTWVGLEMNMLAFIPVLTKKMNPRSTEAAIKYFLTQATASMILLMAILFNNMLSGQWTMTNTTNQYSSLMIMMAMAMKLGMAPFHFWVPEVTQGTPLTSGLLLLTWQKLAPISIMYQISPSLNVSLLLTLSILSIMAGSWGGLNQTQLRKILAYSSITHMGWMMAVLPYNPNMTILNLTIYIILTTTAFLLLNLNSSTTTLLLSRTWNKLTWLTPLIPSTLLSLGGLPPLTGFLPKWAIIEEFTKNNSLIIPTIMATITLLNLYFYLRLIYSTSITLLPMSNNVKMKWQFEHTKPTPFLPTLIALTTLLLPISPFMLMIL
inactive: [2] -0.029 | zotarolimus 0.065 | idasanutlin -0.143 | alisertib 0.04 | [3] -0.131 | gefitinib 0.106 | [1] 0.074 | lapatinib -0.008 | pictilisib 0.139

MORC2 (UniProt Q9Y6X9)
Chain of UniProt Q9Y6X9 (Q9Y6X9 whole entry, looked up): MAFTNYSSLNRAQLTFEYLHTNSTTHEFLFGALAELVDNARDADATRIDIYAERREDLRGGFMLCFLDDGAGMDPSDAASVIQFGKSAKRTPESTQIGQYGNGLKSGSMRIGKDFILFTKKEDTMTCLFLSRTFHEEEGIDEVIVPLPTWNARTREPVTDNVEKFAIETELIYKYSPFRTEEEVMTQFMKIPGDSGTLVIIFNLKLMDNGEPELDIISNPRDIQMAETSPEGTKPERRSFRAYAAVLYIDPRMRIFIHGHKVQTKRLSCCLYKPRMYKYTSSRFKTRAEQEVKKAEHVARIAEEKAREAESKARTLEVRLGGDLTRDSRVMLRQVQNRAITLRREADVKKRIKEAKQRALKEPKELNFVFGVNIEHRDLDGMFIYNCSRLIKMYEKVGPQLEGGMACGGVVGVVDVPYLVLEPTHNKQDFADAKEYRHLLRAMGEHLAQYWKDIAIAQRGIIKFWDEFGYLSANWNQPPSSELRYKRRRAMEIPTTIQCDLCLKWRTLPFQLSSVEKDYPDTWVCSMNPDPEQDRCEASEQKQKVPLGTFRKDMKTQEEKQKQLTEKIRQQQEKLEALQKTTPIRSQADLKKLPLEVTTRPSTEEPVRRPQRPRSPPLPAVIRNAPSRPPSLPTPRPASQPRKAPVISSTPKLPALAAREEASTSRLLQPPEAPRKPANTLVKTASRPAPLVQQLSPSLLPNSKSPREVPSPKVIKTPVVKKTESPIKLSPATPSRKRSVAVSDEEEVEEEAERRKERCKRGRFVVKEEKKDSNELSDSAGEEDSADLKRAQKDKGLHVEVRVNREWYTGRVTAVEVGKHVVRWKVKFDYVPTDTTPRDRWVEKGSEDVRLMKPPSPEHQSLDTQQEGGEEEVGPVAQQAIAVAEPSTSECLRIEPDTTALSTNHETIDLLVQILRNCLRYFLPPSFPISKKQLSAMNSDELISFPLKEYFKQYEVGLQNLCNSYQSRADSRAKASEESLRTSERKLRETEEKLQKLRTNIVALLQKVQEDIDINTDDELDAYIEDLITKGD
inactive: [2] 0.195 | idasanutlin -0.018 | alisertib -0.012 | [3] 0.134 | [1] -0.013 | lapatinib -0.118

ORC3 (UniProt Q9UBD5)
inactive: idasanutlin -0.167

MOB2 isoform 3 (UniProt Q70IA6)
Chain of UniProt Q70IA6 (Q70IA6 whole entry, looked up): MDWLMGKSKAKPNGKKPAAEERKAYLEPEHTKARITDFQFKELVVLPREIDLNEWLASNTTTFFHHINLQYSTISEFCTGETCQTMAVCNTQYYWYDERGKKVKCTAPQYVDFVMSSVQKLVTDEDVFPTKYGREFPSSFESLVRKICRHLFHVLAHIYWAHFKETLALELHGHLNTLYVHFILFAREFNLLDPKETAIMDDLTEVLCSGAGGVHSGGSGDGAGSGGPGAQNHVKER
inactive: zotarolimus 0.205 | alisertib -0.066 | [3] -0.184 | gefitinib 0.051 | [1] 0.02 | lapatinib 0.025 | pictilisib 0.06

NEU3 isoform 2 (UniProt Q9UQ49)
Chain of UniProt Q9UQ49 (Q9UQ49 whole entry, looked up): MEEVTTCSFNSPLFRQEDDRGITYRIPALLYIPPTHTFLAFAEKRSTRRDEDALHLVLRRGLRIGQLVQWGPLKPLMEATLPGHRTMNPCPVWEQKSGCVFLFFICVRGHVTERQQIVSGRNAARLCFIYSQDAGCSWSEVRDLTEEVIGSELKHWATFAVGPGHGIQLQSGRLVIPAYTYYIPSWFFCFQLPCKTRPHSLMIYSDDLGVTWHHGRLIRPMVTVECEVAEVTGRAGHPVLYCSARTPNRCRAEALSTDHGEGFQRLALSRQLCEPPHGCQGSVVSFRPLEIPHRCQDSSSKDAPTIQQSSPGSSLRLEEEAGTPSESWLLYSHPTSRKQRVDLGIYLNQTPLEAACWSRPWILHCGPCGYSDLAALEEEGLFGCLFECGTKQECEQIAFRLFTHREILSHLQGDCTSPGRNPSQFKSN
inactive: filanesib -0.286 | [3] 0.301 | lapatinib -0.126

NECTIN2 isoform 2 (UniProt Q92692)
inactive: [2] 0.106 | filanesib 0.094 | idasanutlin 0.061 | alisertib -0.016 | gefitinib -0.048 | [1] 0.093 | pictilisib -0.368

NAP1L1 (UniProt B7Z9C2)
inactive: [2] -0.116 | idasanutlin -0.004 | alisertib 0.258 | gefitinib 0.03 | [1] 0.066 | pictilisib 0.111

NA (UniProt B2RBV5)
Chain of UniProt B2RBV5 (B2RBV5 whole entry, looked up): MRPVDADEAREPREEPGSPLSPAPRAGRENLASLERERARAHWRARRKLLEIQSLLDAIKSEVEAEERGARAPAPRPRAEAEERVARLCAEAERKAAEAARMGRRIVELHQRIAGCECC
inactive: filanesib 0.081 | alisertib -0.043 | [3] 0.001 | gefitinib -0.33 | [1] 0.028 | lapatinib -0.243 | pictilisib 0.061

NKAP (UniProt Q8N5F7)
inactive: [2] -0.005 | zotarolimus 0.112 | idasanutlin 0.115 | alisertib 0.037 | [3] -0.051 | gefitinib -0.029 | [1] -0.13 | lapatinib 0.09 | pictilisib -0.013

NA, A0A494C071
inactive: [2] -0.265 | zotarolimus -0.011 | idasanutlin -0.392 | alisertib 0.016 | gefitinib 0.367 | [1] 0.143 | pictilisib 0.277

NA, A0A1W2PSA9
inactive: zotarolimus -0.275 | idasanutlin 0.049 | pictilisib -0.179

NA (UniProt J3KR12)
inactive: [2] 0.123 | alisertib -0.116 | gefitinib -0.134 | [1] 0.077

NDUFA7 (UniProt M0R0N0)
inactive: filanesib -0.042

NOS1AP (UniProt O75052)
inactive: zotarolimus -0.098 | alisertib 0.353 | [3] -0.09 | [1] -0.118 | lapatinib -0.1

NELFCD (UniProt Q8IXH7)
Chain of UniProt Q8IXH7 (Q8IXH7 whole entry, looked up): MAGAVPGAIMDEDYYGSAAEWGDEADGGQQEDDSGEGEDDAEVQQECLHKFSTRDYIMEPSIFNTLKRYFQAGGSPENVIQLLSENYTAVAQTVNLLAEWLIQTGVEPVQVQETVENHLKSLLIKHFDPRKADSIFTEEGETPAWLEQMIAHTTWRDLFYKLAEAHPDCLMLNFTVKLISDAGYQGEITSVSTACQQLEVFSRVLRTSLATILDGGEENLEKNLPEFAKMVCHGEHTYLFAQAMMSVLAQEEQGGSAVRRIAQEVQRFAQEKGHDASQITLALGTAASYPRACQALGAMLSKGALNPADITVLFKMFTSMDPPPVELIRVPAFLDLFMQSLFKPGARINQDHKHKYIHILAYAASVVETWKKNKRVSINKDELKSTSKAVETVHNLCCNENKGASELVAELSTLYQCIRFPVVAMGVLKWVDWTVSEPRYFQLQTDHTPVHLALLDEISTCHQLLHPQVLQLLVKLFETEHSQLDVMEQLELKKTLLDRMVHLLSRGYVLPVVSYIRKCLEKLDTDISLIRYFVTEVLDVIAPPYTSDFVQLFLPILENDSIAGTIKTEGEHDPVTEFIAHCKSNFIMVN
inactive: [2] 0.006 | zotarolimus -0.071 | idasanutlin 0 | [3] 0.179 | gefitinib -0.052 | lapatinib -0.006 | pictilisib -0.061

MSANTD2 (UniProt Q6P1R3)
inactive: filanesib -0.107

OGFOD2 (UniProt Q6N063)
inactive: [2] -0.275 | zotarolimus 0.034 | idasanutlin 0.073 | alisertib 0.007 | gefitinib 0.071 | [1] -0.033 | pictilisib -0.144

NUDT7 (UniProt P0C024)
inactive: [2] 0.023 | filanesib -0.092 | gefitinib 0.05 | pictilisib 0.115

NCBP2AS2 (UniProt Q69YL0)
Chain of UniProt Q69YL0 (Q69YL0 whole entry, looked up): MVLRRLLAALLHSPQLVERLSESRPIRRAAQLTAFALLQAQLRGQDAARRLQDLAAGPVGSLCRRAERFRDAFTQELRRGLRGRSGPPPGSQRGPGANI
inactive: filanesib -0.09 | zotarolimus -0.051 | idasanutlin -0.023 | alisertib -0.058 | gefitinib -0.137 | [1] 0.044 | lapatinib -0.093 | pictilisib 0.033
active: [3] -0.42

NKTR (UniProt P30414)
Chain of UniProt P30414 (P30414 whole entry, looked up): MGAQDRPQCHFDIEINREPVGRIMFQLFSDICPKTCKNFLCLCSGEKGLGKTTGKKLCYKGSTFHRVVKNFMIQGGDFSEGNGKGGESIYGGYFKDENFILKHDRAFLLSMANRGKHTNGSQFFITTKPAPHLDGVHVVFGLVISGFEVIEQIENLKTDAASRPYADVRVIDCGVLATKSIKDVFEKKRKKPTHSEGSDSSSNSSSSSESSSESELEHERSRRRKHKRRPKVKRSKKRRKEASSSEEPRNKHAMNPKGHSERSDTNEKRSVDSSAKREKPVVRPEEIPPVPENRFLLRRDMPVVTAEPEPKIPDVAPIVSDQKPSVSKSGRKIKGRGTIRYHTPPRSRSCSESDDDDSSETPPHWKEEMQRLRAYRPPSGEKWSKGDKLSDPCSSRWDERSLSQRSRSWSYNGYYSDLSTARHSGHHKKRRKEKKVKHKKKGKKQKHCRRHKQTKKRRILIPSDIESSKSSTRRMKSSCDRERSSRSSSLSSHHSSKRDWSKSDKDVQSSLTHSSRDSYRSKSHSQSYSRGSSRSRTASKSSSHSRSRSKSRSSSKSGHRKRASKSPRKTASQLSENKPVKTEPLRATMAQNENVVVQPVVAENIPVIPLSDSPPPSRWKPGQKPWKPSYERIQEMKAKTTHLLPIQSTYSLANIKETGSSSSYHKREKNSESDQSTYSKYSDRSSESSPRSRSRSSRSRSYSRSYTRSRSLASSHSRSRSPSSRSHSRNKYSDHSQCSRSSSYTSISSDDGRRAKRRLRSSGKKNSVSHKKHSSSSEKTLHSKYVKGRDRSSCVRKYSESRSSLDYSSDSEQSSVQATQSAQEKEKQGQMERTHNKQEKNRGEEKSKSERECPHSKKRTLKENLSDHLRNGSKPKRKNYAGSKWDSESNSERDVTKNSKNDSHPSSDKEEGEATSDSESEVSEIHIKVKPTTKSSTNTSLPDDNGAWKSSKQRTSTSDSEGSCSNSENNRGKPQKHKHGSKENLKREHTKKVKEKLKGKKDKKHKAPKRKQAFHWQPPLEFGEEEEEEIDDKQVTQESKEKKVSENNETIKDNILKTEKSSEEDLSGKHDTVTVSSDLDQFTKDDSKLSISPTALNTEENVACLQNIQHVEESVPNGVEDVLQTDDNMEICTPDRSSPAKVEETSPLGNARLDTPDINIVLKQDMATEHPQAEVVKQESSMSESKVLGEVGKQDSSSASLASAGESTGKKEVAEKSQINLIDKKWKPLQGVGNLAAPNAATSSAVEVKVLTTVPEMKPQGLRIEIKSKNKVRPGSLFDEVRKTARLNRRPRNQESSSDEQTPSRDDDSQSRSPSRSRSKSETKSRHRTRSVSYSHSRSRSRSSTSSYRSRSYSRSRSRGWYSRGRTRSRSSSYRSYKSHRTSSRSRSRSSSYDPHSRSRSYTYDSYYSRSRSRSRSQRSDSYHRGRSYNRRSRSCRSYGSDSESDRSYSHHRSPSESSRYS
inactive: alisertib 0.064 | [3] 0.295 | [1] 0.109 | lapatinib -0.173
